The supplement of paper PMC5919970
Structures can show the parent of a compound that is named as a salt. In all, about 2,000 compounds were measured (“fractional viability relative to vehicle”: median about 0.92, lowest 2% from about 0.11 on). The full list was thinned out, with the lowest values kept by preference.

Tested on: TYKNU
Assay: fractional viability relative to vehicle; TYKNU is a high-grade serous ovarian cancer line; higher = less growth inhibition
Details: 72 h, genotype: OPA1 knockout (sgOPA1 #2)
Outline: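 TYKNU control cells or lentiCRISPRv2 knockout derivatives were plated at 500 cells per well in duplicate into drug-stamped 384-well plates holding a ~2100-compound library at 2 or 10 μM. Culture was in RPMI 1640 with 10% FBS at 37 °C in 5% CO2, with 72 h of drug treatment. Viability was measured by Cell Titer Glo luminescence, and the averaged duplicate treatment wells were normalised to duplicate control wells at the same plate position.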

Structure (SMILES)	fractional viability (2uM)	fractional viability (10uM)
CNC(=O)c1ccccc1Nc1nc(Nc2ccc(N3CCOCC3)cc2OC)ncc1Cl	0.987	0.532
COc1cccc2c1C(=O)c1c(O)c3c(c(O)c1C2=O)C[C@@](O)(C(C)=O)C[C@@H]3O[C@H]1C[C@H](N)[C@H](O)[C@H](C)O1 [Daunorubicin HCl]	0.568	0.108
Cc1cc(C)nc(NS(=O)(=O)c2ccc(NC(=S)NC(=O)COc3ccc(Br)cc3Cl)cc2)n1	0.956	0.803
C=CC(=O)Nc1cccc(C)c1Nc1ncc2cc(-c3c(Cl)c(OC)cc(OC)c3Cl)ccc2n1	0.676	0.37
CN1CCN(c2ccc3nc(-c4c(N)c5c(F)cccc5[nH]c4=O)[nH]c3c2)CC1 [Dovitinib (TKI258) Lactate]	0.815	0.0801
Cc1[nH]c(/C=C2\C(=O)Nc3ccc(S(=O)(=O)N(C)c4cccc(Cl)c4)cc32)c(C)c1C(=O)N1CCN(C)CC1	1.37	0.133
Clc1cccc(CN=C2Nc3ccccc3NC23CCNCC3)c1 [Liproxstatin-1]	0.816	0.729
Cc1ccccc1CN1C2=NCCN2C(=O)C2=C1CCN(Cc1ccccc1)C2 [TIC10 Analogue]	0.878	0.768
O=C(O)c1cc(=O)c2ccccc2o1 [Chromocarb]	0.872	0.816
Cn1sc(=O)n(Cc2ccccc2)c1=O	0.609	0.104
COC[C@H](NC(=O)c1cnc(C)s1)C(=O)N[C@@H](COC)C(=O)N[C@@H](Cc1ccccc1)C(=O)[C@@]1(C)CO1 [Oprozomib (ONX 0912)]	0.153	0.136
CNCc1ccc(-c2cc(-c3nc(-c4ccc(S(=O)(=O)C(C)C)cc4)cnc3N)on2)cc1	0.792	0.849
Cc1coc2c1C(=O)C(=O)c1c-2ccc2c1CCCC2(C)C [Tanshinone IIA]	0.599	0.327
N#Cc1c(NC(=O)c2cccc3ccccc23)sc2c1CCCC2 [JNK Inhibitor IX]	0.428	0.386
O=C(COc1ccc(Cl)cc1)NC1CCC(NC(=O)COc2ccc(Cl)cc2)CC1 (stereo not drawn) [ISRIB (trans-isomer)]	1.09	0.976
CC(=O)O/N=C1\C(=O)N(Cc2cc(Cl)ccc2Cl)c2ccc(Cl)cc21	1.06	0.985
Cc1ccc(CNc2ncnc3ccc(-c4ccc(CO)o4)cc23)o1	0.989	1.02
CC(O)c1cc(C(=O)N[C@@H](C)Cn2ccc(-c3ccc(C#N)c(Cl)c3)n2)n[nH]1 (some centres not stated)	0.945	1.06
CN1CCN(c2ccc3nc(-c4c(N)c5c(F)cccc5[nH]c4=O)[nH]c3c2)CC1 [Dovitinib (TKI-258, CHIR-258)]	0.815	0.25
COc1ccc([C@@H]2CC(=O)c3c(O)cc(O[C@@H]4O[C@H](CO)[C@@H](O)[C@H](O)[C@H]4O[C@@H]4O[C@@H](C)[C@H](O)[C@@H](O)[C@H]4O)cc3O2)cc1O [Neohesperidin]	1.11	0.888
Cn1cc(CNCC2CCN(c3ncc(C(=O)NO)cn3)CC2)c2ccccc21	0.224	0.19
NNC(=O)c1ccncc1 [Isoniazid]	1.01	1.08
NC(=O)c1cnc2[nH]ccc2c1N[C@@H]1[C@@H]2CC3C[C@H]1C[C@@](O)(C3)C2	0.989	1
Cn1cc(-c2cnn3c(N)c(Br)c([C@@H]4CCCNC4)nc23)cn1	0.571	0.814

Structure (SMILES)	fractional viability (2uM)	fractional viability (10uM)
CN(CC(=O)N(Cc1ccc(C2CCCCC2)cc1)c1ccc(C(=O)O)cc1)S(=O)(=O)c1c(F)c(F)c(F)c(F)c1F	0.662	0.0586
Cn1ncnc1[C@H]1c2n[nH]c(=O)c3cc(F)cc(c23)N[C@@H]1c1ccc(F)cc1	0.905	0.986
Cc1cc(CS(=O)(=O)c2ccccc2)cc(OCc2ccc(CN3CCC[C@@H]3CO)cc2)c1	0.843	0.875
CC(C)[C@H](N)C(=O)OCC(CO)OCn1cnc2c(=O)[nH]c(N)nc21 (some centres not stated) [Valganciclovir HCl]	0.846	0.832
COC(=O)c1ccc2c(c1)NC(=O)/C2=C(\Nc1ccc(N(C)C(=O)CN2CCN(C)CC2)cc1)c1ccccc1 [Nintedanib (BIBF 1120)]	1.32	0.372
CC[C@@H]([C@H](C)O)n1ncn(-c2ccc(N3CCN(c4ccc(OC[C@@H]5CO[C@@](Cn6cncn6)(c6ccc(F)cc6F)C5)cc4)CC3)cc2)c1=O [Posaconazole]	1.18	0.872
CCS(=O)(=O)N1CCN(c2ccc(Nc3ncc(C(N)=O)c(NC4CC4)n3)cc2)CC1	0.781	0.496
C=CC(=O)Nc1cc(Nc2nccc(-c3c[nH]c4ccccc34)n2)c(OC)cc1N(C)CCN(C)C	0.542	0.0815
CC(=O)[C@@]1(O)CC[C@H]2[C@@H]3CCC4=CC(=O)CCC4=C3[C@@H](c3ccc(N(C)C)cc3)C[C@@]21C [Ulipristal]	0.841	1.07
CNc1cccc(CCOc2ccc3c(c2)CN(CC(F)(F)F)C(=O)[C@H](CC(=O)O)C3)n1	0.781	0.671
C=CC(=O)Nc1cccc(Oc2nc(Nc3ccc(N4CCN(C)CC4)cc3)ncc2Cl)c1	0.825	0.5
CCOC(=O)[C@@H](N)Cc1ccc(-c2cc(O[C@H](c3ccc(Cl)cc3-n3ccc(C)n3)C(F)(F)F)nc(N)n2)cc1 [Telotristat Etiprate (LX 1606 Hippurate)]	0.935	0.335
CC(C)(C)NCC(O)COc1cccc2c1CCC(=O)N2 (configuration not stated) [Carteolol HCl]	0.973	0.93
O=C(O)C(S)=Cc1c[nH]c2ccc(F)cc12	0.79	0.825
CCCCCCCCCCCCCCCCn1cc[n+](Cc2ccccc2)c1C	0.363	0.0434
COc1ccc(C2=N[C@H](c3ccc(Cl)cc3)[C@H](c3ccc(Cl)cc3)N2C(=O)N2CCNC(=O)C2)c(OC(C)C)c1 [Nutlin-3b]	0.806	0.737
COc1cc2nc(N3CCN(C(=O)C4CCCO4)CC3)nc(N)c2cc1OC (configuration not stated) [Terazosin HCl]	1.14	1.15
O=C(NC1CCN(CCCCC2(C(=O)NCC(F)(F)F)c3ccccc3-c3ccccc32)CC1)c1ccccc1-c1ccc(C(F)(F)F)cc1 [Lomitapide Mesylate]	0.887	0.0779
C=CC(=O)Nc1cc(Nc2nccc(-c3cn(C)c4ccccc34)n2)c(OC)cc1N(C)CCN(C)C	0.766	0.0725
CCCCN1CCCC[C@H]1C(=O)Nc1c(C)cccc1C [Levobupivacaine HCl]	1.06	0.949
COc1ccc(-n2c(SCCCN3C(=O)c4cccc5cccc(c45)C3=O)nnc2-c2ccncc2)cc1	0.913	0.874
C[C@H](Nc1ncnc2nc[nH]c12)c1cc2cccc(Cl)c2c(=O)n1-c1ccccc1	0.926	1.05
Cc1c[nH]c(/C=C2\C(=O)Nc3ccccc32)c1CCC(=O)O	0.793	0.846
COc1nc(OCc2cccc(-c3ccccc3)c2C)ccc1CNCCNC(C)=O [PD-1/PD-L1 inhibitor 2]	0.912	0.487

Structure (SMILES)	fractional viability (2uM)	fractional viability (10uM)
CC(C=CC(=O)NO)=CC(C)C(=O)c1ccc(N(C)C)cc1 (configuration not stated) [Trichostatin A (TSA)]	0.335	0.298
Clc1ccc(C2(c3ccc(-c4cn[nH]c4)cc3)CCNCC2)cc1	1.03	0.554
CN[C@@H](C)C(=O)N[C@H](C(=O)N1CCC[C@H]1c1nc(C(=O)c2ccc(F)cc2)cs1)C1CCCCC1	0.719	0.643
c1ccc2c(CCNc3ccc(Nc4ccncc4)cc3)c[nH]c2c1	0.485	0.15
C[C@H]1O[C@@H](O[C@H]2[C@@H](O)C[C@H](O[C@H]3[C@@H](O)C[C@H](O[C@H]4CC[C@@]5(C)[C@H](CC[C@@H]6[C@@H]5C[C@@H](O)[C@]5(C)[C@@H](C7=CC(=O)OC7)CC[C@]65O)C4)O[C@@H]3C)O[C@@H]2C)C[C@H](O)[C@@H]1O [Digoxin]	0.141	0.0738
COCCOc1nc(-c2ccc(Cl)c(Cl)c2)n(-c2ccc(NC(=O)CCl)cc2)n1 [MI-2 (MALT1 inhibitor)]	1	0.952
CC1=CC(=O)c2ccccc2C1=O [Menadione]	0.94	0.75
COc1cc2c(NC3CCN(CC4CCCCC4)CC3)nc(N3CCCN(C(C)C)CC3)nc2cc1OCCCN1CCCCC1	0.786	0.0322
Cc1ccc(C(=O)N(CCCN)[C@@H](c2nc3cc(Cl)ccc3c(=O)n2Cc2ccccc2)C(C)C)cc1	0.71	0.309
CNC(=O)c1cc(Oc2ccc3nc(N[C@@H]4CCCC[C@H]4O)sc3c2)ccn1	0.831	0.74
O=[N+]([O-])c1ccc(Nc2nc(N3CCOCC3)nc(N3CCOCC3)n2)cc1	0.893	0.934
O=C(O)c1ccccc1C(=O)Nc1ccc(-c2ccccc2)cc1 [Kartogenin]	0.838	0.747
O=C(Nc1cccc(Cl)c1)c1ccccn1	1.19	1.02
C=CC(=O)Nc1cccc(Nc2nc(Nc3ccc(NC4CN(CCF)C4)cc3OC)ncc2C(F)(F)F)c1	0.897	0.432
CCn1c(-c2nonc2N)nc2c(C#CC(C)(C)O)ncc(OC[C@H]3CCCNC3)c21	1.01	0.698
CC(=O)N1c2ccc(-c3ccc(C(=O)O)cc3)cc2[C@H](Nc2ccc(Cl)cc2)C[C@@H]1C	0.529	0.337
COc1cc2nc(N3CCCN(C)CC3)nc(NC3CCN(Cc4ccccc4)CC3)c2cc1OC	0.506	0.0546
NC[C@@](O)(c1ccc(Cl)cc1)c1ccc(-c2cn[nH]c2)cc1	0.858	0.87
C[C@H](NC(=O)[C@@H](O)c1cc(F)cc(F)c1)C(=O)N[C@@H]1C(=O)N(C)c2ccccc2-c2ccccc21	1.2	1.02
O=C(O)CCCN1CCC(O[C@@H](c2ccc(Cl)cc2)c2ccccn2)CC1 [Bepotastine Besilate]	1.14	0.923
C=C1/C(=C\C=C2/CCC[C@]3(C)[C@@H]([C@H](C)CCCC(C)(C)O)CC[C@@H]23)C[C@@H](O)C[C@@H]1O [Calcitriol]	0.965	0.937
CCOc1cn(-c2ccc(F)cc2C)nc1C(=O)Nc1ccc(Oc2ccnc3cc(OC)c(OC)cc23)c(F)c1	0.919	0.773
OCCOc1ccc(/C(=C(/CCCl)c2ccccc2)c2ccccc2)cc1 [Ospemifene]	0.854	0.735
